Values without a mark were called inactive. Records with an inconclusive call do not appear. A call without a number means that no potency is given here. Calls of active or inactive are those of the source. Unless noted, calls come from the whole dose curve; as a rule, active = well fitted curve in the direction sought with a large enough effect; inconclusive = small, poorly fitted or top-dose-only effect, or another doubt; inactive = no such curve, though single readings can be large; an effect the other way counts as inactive or inconclusive.

Assay [1] deals with Cytochrome P450 3A4 (Homo sapiens) (UniProt P08684). Description: qHTS Assay for Activators of Cytochrome P450 3A4 (AID 885). Note: nearly all actives have a fitted effect of over 65% in size. A digest of the protocol: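 Human CYP3A4 (20 nM) with Luciferin-PPXE at 25 uM (its KM) in 200 mM KPO4; 10 min compound preincubation, then NADPH regeneration and 60 min reaction at RT. Luciferin read by luminescence; normalized to 57 uM ketoconazole full inhibition.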
Chain of Cytochrome P450 3A4 (Homo sapiens) (P08684 whole entry, looked up): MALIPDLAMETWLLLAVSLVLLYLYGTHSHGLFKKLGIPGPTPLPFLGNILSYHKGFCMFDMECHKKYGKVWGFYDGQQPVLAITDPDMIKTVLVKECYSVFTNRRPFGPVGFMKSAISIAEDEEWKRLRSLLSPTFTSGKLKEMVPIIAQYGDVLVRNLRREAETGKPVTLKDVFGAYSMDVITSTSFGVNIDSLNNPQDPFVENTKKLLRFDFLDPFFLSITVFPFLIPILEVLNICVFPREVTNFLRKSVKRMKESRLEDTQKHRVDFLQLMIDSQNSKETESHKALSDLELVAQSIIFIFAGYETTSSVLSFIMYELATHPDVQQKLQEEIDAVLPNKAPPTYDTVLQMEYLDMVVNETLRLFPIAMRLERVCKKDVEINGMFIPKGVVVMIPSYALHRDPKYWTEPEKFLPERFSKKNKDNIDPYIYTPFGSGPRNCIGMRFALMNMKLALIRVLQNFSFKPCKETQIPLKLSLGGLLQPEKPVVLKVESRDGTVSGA
Background: In qHTS, concentration-response curves come from the screen itself.

The target in assay [2] is Atrial natriuretic peptide receptor 1 (Homo sapiens) (UniProt P16066). Description: Natriuretic polypeptide receptor (hNpr1) antagonism - Pilot CMLD screen (AID 1347052; calls by dose curve;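 note: HEK293 cells with hNpr1 stimulated by hNppA peptide at 0.1 nM; cGMP level read as GloSensor luciferase luminescence after agonist stimulation; series mostly up to about 9.2 µM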).
Chain of Atrial natriuretic peptide receptor 1 (Homo sapiens) (P16066 whole entry, looked up): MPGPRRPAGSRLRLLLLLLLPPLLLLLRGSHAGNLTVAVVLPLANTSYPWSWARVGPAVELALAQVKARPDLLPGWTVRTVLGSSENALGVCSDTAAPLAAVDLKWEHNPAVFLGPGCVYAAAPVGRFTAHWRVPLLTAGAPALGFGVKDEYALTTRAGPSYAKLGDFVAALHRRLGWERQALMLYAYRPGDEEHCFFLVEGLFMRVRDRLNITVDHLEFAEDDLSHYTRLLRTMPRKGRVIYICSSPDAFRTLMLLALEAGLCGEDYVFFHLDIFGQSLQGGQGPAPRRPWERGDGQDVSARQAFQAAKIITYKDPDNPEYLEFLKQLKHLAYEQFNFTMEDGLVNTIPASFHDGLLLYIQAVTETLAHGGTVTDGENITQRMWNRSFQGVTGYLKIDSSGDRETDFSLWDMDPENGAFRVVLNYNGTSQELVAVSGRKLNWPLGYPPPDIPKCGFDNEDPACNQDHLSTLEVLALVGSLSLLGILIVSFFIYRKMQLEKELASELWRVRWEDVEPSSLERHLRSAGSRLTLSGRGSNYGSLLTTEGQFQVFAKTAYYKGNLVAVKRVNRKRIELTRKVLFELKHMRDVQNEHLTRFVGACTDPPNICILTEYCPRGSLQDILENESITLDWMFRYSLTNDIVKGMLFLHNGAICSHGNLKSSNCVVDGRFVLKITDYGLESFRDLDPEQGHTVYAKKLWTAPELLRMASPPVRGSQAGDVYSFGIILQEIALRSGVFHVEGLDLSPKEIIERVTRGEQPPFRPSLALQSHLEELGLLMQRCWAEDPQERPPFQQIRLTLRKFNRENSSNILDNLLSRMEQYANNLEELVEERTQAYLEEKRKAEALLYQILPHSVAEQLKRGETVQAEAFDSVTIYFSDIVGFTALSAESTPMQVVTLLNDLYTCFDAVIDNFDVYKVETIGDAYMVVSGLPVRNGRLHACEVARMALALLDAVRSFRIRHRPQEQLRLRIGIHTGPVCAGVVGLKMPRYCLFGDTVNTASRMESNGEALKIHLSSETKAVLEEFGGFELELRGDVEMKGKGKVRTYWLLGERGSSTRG
The nature of assay [3]: qHTS for Inhibitors of Plasmodium falciparum (CP250) proliferation (AID 504320). A digest of the protocol:
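Erythrocytes infected with P. falciparum line (0.3% parasitemia, 2.5% hematocrit final) incubated with compounds 72 h at 37 °C, 5% CO2; SYBR Green lysis buffer added, fluorescence read next day. Normalized to 0.29 uM artemisinin and DMSO.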

As for `CCCCCCC#Cc1cc(OC)c(OC)cc1C(N1CC(C)c2ccccc21)N1CC(C)c2ccccc21` (configuration not stated), in assay [1], the activity change, positive = activation was -88.3% [at 11.4 µM]. Also, in assay [2], the Potency entry is “inactive”.
For the compound `O=C(NCCOc1ccccc1)O[C@@H]1C(=O)c2cc(Br)ccc2O[C@H]1c1ccc2c(c1)OCO2`, the Potency entry in assay [3] and in assay [2] was “inactive” in each case.
As for `O=C1N(Cc2ccc(Br)cc2)c2cccc(Br)c2[C@@]12O[C@H](COc1ccccc1)CC1=CCCC12` (some centres not stated), the Potency result in assay [3] and in assay [2] was “inactive” in each case.
Consider `CC(C)=CCCC(C)=CCN1C(=O)[C@]2(O[C@H](C)CC3=CCCC32)c2c(Br)cccc21` (some centres not stated), for which the Potency result in assay [3] and in assay [2] was “inactive” throughout.
With `CCN1C(=NCc2ccccc2)NC(c2cccc(C(F)(F)F)c2)C(C(=O)OC)=C1C` (configuration not stated), the Potency entry in assay [3] and in assay [2] was “inactive” throughout.
With `COC(=O)CCC(=O)N1C2=NC3=C(C(=O)N(Cc4ccc5c(c4)OCO5)C3=O)C3N(C)c4ccccc4[C@]23C[C@H]1CO` (some centres not stated), the Potency result in assay [3] and in assay [2] was “inactive” each time.

Source of the values: PubChem BioAssay (NCATS).
